# Rows were chosen to be rich in hits. Some 3.7% of all compounds tested hit in one or more screens of this group.
# TCR activator – T cell receptor activation; primary human leukocytes, anti-CD3, IL-2 HTRF, 48 h; Potency, µM (doses to about 9.22 µM), inactives show at the highest dose activation of IL-2 secretion, most hits filed as activators; 330,000 tested, under 10 active; AID 504894; further: % of control where 0% means no effect
#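 Primary human leukocytes receive a-CD3 beads and test compound and are incubated 48 hr. Secreted IL-2 is then assayed by HTRF, measuring 665nm acceptor emission after 320nm excitation of the europium donor.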
# PLK1 PBD inh – inhibitors of human PLK1 polo-box domain binding. Plk1 PBD binding of FITC phosphopeptide, fluorescence polarization. P53350. actives 2.8% (n = 360,000). AID 720504. Potency, µM, for the others: max response, negative = inhibition, usual class: inhibitors; further: potency means the concentration at half of the fitted maximal effect; series mostly up to about 57 µM; on the % scale 0 is the no-effect control and ±100 the full control effect; nearly all actives have a fitted effect of over 65% in size
# WRN helicase inh – inhibitors of human WRN helicase; Q14191; WRN helicase unwinding, fluorescent forked duplex, kinetic; Potency, µM (titrated, usually from 114 µM), for inactives: at the top dose activity change, negative = inhibition, most hits filed as inhibitors; actives 0.46% (n = 360,000); AID 651768; further: potency means the concentration at half of the fitted maximal effect; on the % scale 0 is the no-effect control and ±100 the full control effect; nearly all actives have a fitted effect of over 55% in size
#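 WRN at 20 nM final preincubated with compound 15 min at room temperature; reaction started with 100 nM fluorophore/quencher forked duplex oligonucleotide and 2 mM ATP final. Unwinding followed kinetically by red fluorescence (ex 525, em 598 nm).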
# FEN1 inhibitor – blocks human flap endonuclease 1 | Recombinant FEN1 flap cleavage, fluorescence, 15 min | P39748 | AID 588795 | Potency, µM (highest dose often 114 µM), inactives show at the highest dose activity change, negative = inhibition, hits mostly inhibitors | actives 0.35% (n = 390,000); further: potency means the concentration at half of the fitted maximal effect; on the % scale 0 is the no-effect control and ±100 the full control effect; nearly all actives have a fitted effect of over 65% in size
#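 Quantitative HTS format: each compound was titrated, incubated with 10 nM nuclease for 15 min at room temperature, then challenged with flap substrate at 50 nM final. Signal change over 15 min gave concentration–effect curves.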
# VDR inh – inhibitors of human vitamin D receptor; P11473; VDR-SRC2-3 peptide fluorescence polarization, 2 h; Potency, µM, without a hit: max response, negative = inhibition, actives largely listed as inhibitors; actives 0.93% (n = 400,000); further: potency means the concentration at half of the fitted maximal effect; on the % scale 0 is the no-effect control and ±100 the full control effect
#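 FP read-out; VDR + SRC2-3 coactivator peptide; 23 nl compound by pintool; 2 h RT incubation; reagents held at 4 deg C, protected from light.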
# PI5P4K alpha inh – blocks human PI5P4K alpha kinase activity | PI5P4Kalpha enzyme, ADP-Glo luminescence, 60 min; active compounds read low | max response, % | actives 1.2% (n = 330,000); active means max response of -50% or lower; inconclusive means between -30% and -50%; inactive means -30% or higher; further: value at the top dose of about 77 µM; on the % scale 0 is the no-effect control and ±100 the full control effect
# Target sequence (P48426 whole entry, looked up): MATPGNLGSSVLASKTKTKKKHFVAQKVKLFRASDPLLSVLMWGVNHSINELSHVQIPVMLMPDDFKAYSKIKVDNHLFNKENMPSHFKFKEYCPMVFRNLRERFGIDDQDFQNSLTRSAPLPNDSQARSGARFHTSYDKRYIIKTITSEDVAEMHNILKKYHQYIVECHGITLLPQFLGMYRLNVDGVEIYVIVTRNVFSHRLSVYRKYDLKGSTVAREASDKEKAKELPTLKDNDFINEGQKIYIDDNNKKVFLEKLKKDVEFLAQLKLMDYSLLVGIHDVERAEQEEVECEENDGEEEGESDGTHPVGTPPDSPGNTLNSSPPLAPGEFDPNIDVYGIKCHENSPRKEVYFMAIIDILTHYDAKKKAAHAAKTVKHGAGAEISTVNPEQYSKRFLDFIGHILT
#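 Compounds were pin-transferred onto PI5P4Kalpha and substrate in HEPES pH 7.4 buffer with EGTA, CHAPS and 5% DMSO. ATP (5 microM final) started the reaction, which ran 60 minutes at room temperature before ADP-Glo detection.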
# The depositor's hits bear a star; ? = inconclusive; . = no result shown; ! = not confirmed by another sample; [ ] = dose if it differs, or a comment. Unless noted, the call rests on the fitted dose curve; in most records, active means well fitted curve in the direction sought with a large enough effect; inconclusive means small, poorly fitted or top-dose-only effect, or another doubt; inactive means no such curve, though single readings can be large; an effect the other way counts as inactive or inconclusive.
SMILES,TCR activator,PLK1 PBD inh,WRN helicase inh,FEN1 inhibitor,VDR inh,PI5P4K alpha inh
CN1CCN(C(=O)c2ccc3c(c2)N(Cc2cccc(Cl)c2)C(=O)c2ccccc2S3(=O)=O)CC1,-1.3%,26.7µM*,4.1%,0.3%,-7.0%,14.3
CC(C)c1ccc(NC2CCCN(C(=O)c3cscn3)C2)cc1 (configuration not stated),6.8%,-14.9%,-0.8%,-1.5%,19.7%,0.3
CC(C)C[C@H](NC(=O)OC(C)(C)C)c1nnc(SCc2ccccc2)o1,-4.7%,-13.4%,-10.3%,-20.7%,-4.4%,-3.7
O=[N+]([O-])c1cccc(C(=Nc2ccccc2)NO)c1,3.5%[46.1 µM],0.5%,-4.0%[57.1 µM],2.0%,-2.3%,3.3
O=C(O)c1cc(S(=O)(=O)Nc2ccc3oc(=O)sc3c2)ccc1O,-3.0%,6.7µM*,28.2µM*,-22.9%,79.4µM*,-59.7*
O=C(CSc1ccc(Br)cc1)NC1CCS(=O)(=O)C1 (configuration not stated),-4.4%,16.8µM*,-2.9%,0.4%,?,-0.3
Cc1ccc(NC(=S)N(CCCN2CCOCC2)Cc2cccs2)c(C)c1,-0.2%,18.9µM*,-11.3%,-6.3%,-3.1%,-12.4
CC1=C([N+](=O)[O-])C(c2ccc(Cl)cc2)NC(=O)N1C (configuration not stated),-1.6%,2.99µM*,70.8µM*,-13.2%,?,?
COC(=O)c1ccc(NC(=S)NNC(=O)CC(C)C)cc1,-5.0%[46.1 µM],26.7µM*,-26.6%[57.1 µM],-16.7%,-19.9%,-12.2
O=C(COC(=O)c1ccccc1Oc1ccccc1)Nc1ccc(Br)cc1,.,.,.,13.6%,.,.
BrC(=C\c1ccccc1)/C=N/N1CCN(c2ccccc2)CC1,-3.3%,-25.6%,-11.1%,-6.9%,79.4µM*,-0.2
CC(=O)Nc1cc(O)c2nonc2c1O,.,.,.,?,4.47µM*,.
O=C1SC(SCc2ccccc2)=N/C1=C\c1ccco1,10.6%,?,50.1µM*,?,-17.2%,.
CCCCCCCCCCCC[n+]1ccc(C)c2ccccc21,.,.,.,35.5µM*,.,.
CCc1ccccc1NC(=O)C1CCN(C2=NS(=O)(=O)C(c3ccc(C)c(C)c3)=C2C)CC1,.,.,.,-11.7%,9.1%,.
O=C1c2ccccc2C(=O)N1CCCc1nc(-c2ccccn2)no1,-2.7%,29.9µM*,10.0%,-2.7%,-17.8%,-7.2
CCOC(=O)c1cc2c(=O)n3ccccc3nc2n(CC2CCCO2)c1=NC(=O)c1ccc(OC)cc1OC (configuration not stated),.,.,.,-14.5%,-10.1%,.
CCCCC1=CC2=CC(=O)C(C)(OC(=O)CC)C(=O)C2=CO1 (configuration not stated),-1.3%,?,-30.1%,?,-11.9%,-65.0*
CC(C)(C)OC(=O)N1CC23CC(c4ccc(F)cc4)C(CC2S1(=O)=O)O3 (configuration not stated),.,.,.,-16.2%,-1.5%,.
COc1ccc2c(c1)C(=O)[C@H](OC(=O)NCc1ccco1)[C@@H](c1ccc(OC)c(Br)c1)O2,.,.,.,.,56.2µM*,.
COC(=O)c1c(-c2cccnc2)csc1NC(=O)c1cc(C)on1,-4.2%,6.7µM*,-15.2%,-1.4%,79.4µM*,.
CCCCCCCCc1ccc(-c2ccc(C(=O)O)cc2)cc1,.,.,.,.,3.4%,.
O=C(Nc1cc(F)ccc1F)c1cnn2c1NC(=C1CC1)C=C2C(F)F,.,.,.,-0.2%,.,.
Cc1nc2ccn(Cc3cccnc3)c(=O)c2cc1C(=O)N1CCN(c2ccccc2)CC1,.,.,.,-1.7%,5.5%,.
Cc1ccc(Sc2c(C)nn(-c3ccccc3)c2OC(=O)C(C)(C)C)cc1,.,.,.,9.1%,?,.
SMILES,TCR activator,PLK1 PBD inh,WRN helicase inh,FEN1 inhibitor,VDR inh,PI5P4K alpha inh
Cc1c(C(=O)O)sc(=S)n1-c1ccccc1,8.7%,-9.3%,-10.6%,-0.1%,2.4%,-1.5
COc1ccccc1N(O)C1CC(=O)N(c2ccc(Br)cc2)C1=O (configuration not stated),0.5%,2.99µM*,?,-1.1%,50.1µM*,.
Cc1c(C(=O)NCc2ccccc2Cl)sc2nc[nH]c(=O)c12,.,.,.,19.9%,16.4%,.
CCC(Sc1nc2ccccc2c2nc(-c3ccccc3)nn12)C(=O)Nc1cccc(OC)c1 (configuration not stated),.,.,.,4.5%,21.5%,.
Cc1ccc(C)c(/C=C2\N=C(c3ccccc3F)OC2=O)c1,.,-17.3%,4.5%,7.7%,79.4µM*,2.9
CCOC(=O)c1ccc(N2CSC3=C(C#N)C(c4ccc(OC)cc4OC)CC(=O)N3C2)cc1 (configuration not stated),-0.9%,-11.0%,-4.5%,?,-16.0%,-26.1
N#Cc1cccc(NC(=O)Cn2cnc(S(=O)(=O)N3CCOCC3)c2)c1,-1.4%,9.47µM*,7.1%,-15.2%,?,-16.3
Cc1ccc(C(=O)C[n+]2cccc3cccc(O)c32)cc1,.,.,.,-9.0%,.,.
Cc1ccc(C(c2ccc(C)o2)c2cccc([N+](=O)[O-])c2O)o1,4.7%,?,?,-18.5%,9.0%,-55.7*
CCc1ccc(-c2c(C)sc(NC(C)=O)c2C(N)=O)cc1,-1.1%,26.7µM*,0.0%,-22.5%,-12.9%,-10.6
CC(C)(C)c1ccc(C(=O)NCC(c2cccnc2)N2CCc3ccccc3C2)cc1 (configuration not stated),.,.,.,20.6%,15.8%,.
O=C(CCO)c1ccc(O)cc1,-37.4%,-1.0%,28.2µM*,22.4µM*,-13.1%,-65.0*
COc1cccc(Cn2c(=O)c(-c3cccs3)nc3cnc(OCc4ccccc4)nc32)c1,.,.,.,.,-20.3%,.
Nc1nc(N)c(N=Nc2ccccc2)c(=O)[nH]1,2.8%,0.0%,-13.5%,5.3%,13.1%,-14.1
COCC(=O)Nc1cc([N+](=O)[O-])ccc1C,3.6%,11.9µM*,-1.0%,5.4%,-3.6%,-16.5
N#Cc1c(-c2cccnc2)c2c([nH]c1=S)CCCC2,-1.8%,11.9µM*,-31.2%,4.8%,-24.1%,-95.4*
Cc1c(Cl)cccc1Nc1nn2c(=O)c3ccc(C(=O)NCCC4=CCCCC4)cc3nc2s1,.,.,.,-16.3%,6.1%,.
Cc1ccc(C(=O)Oc2ccc(Br)cc2C(=S)N2CCOCC2)cc1,-0.3%,?,-4.3%,-1.8%,-24.0%,0.1
CCc1cc(=O)oc2c(CN3CCN(C)CC3)c(O)ccc12,-2.3%,3.1%,8.9%,8.2%,-19.0%,-8.0
O=C(NCCOCCO)C(=O)Nc1c2c(nn1-c1ccc(F)cc1)CSC2,.,.,.,-0.5%,27.3%,.
COc1cc2c(NC3CCN(C)CC3)nc(N3CCCCC3)nc2cc1OCCOCCN1CCCC1,.,.,.,20µM*,.,.

# Assay outcomes from PubChem.
